NALP1 yeast inh = inhibitors of NALP1 inflammasome in yeast; S. cerevisiae NALP1/ASC/caspase-1 growth, X-gal OD620, 72 h; inhibition, % at 10 µM; actives 0.61% (n = 280,000); AID 2071; in the data active = inhibition mostly above about 24%, no sharp cut-off; inactive = mostly below about 32%
APOBEC3A inh = blocks human APOBEC3A ssDNA deamination; P31941; recombinant A3A, FAM/TAMRA ssDNA deamination fluorescence; inhibition, % at 20 µM; actives 0.41% (n = 330,000); AID 493011;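 active = at least 40% inhibition at 20 µM here, with at most 30% in a related deaminase screen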;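 also: plate controls were A3A with DMSO for no effect and wells lacking A3A enzyme for full effect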
Target sequence (P31941 whole entry, looked up): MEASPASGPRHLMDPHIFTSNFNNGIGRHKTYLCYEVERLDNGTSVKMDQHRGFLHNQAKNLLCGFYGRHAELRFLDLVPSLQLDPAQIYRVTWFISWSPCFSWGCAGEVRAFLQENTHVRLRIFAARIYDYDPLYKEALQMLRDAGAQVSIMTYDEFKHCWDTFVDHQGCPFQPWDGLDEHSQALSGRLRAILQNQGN
CTSL1 counter = blocks F. hepatica cathepsin L1 in PFM18AAP counter-screen. recombinant F. hepatica cathepsin L1, Z-Leu-Arg-MCA fluorescence. inhibition, % at 5.96 µM. actives 0.49% (n = 300,000). AID 1906;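 active = inhibition above the mean of all tested compounds plus 3 SD, set per screening campaign, cut at about 17% in these data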;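 also: 0% = plate median of test compound wells and 100% = 1 µM Z-Phe-Ala-diazomethylketone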
APOBEC3G inh = inhibitors of human APOBEC3G DNA deaminase. Q9HC16. recombinant A3G, ssDNA deamination FAM/TAMRA fluorescence. inhibition, % at 20 µM. actives 0.28% (n = 330,000). AID 493012;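 active = inhibition of at least 40% at 20 µM, with no more than 30% in the related APOBEC3A deaminase screen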;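 also: plate controls were DMSO wells with A3G for no effect and wells lacking A3G enzyme for full effect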
Target sequence (Q9HC16 whole entry, looked up): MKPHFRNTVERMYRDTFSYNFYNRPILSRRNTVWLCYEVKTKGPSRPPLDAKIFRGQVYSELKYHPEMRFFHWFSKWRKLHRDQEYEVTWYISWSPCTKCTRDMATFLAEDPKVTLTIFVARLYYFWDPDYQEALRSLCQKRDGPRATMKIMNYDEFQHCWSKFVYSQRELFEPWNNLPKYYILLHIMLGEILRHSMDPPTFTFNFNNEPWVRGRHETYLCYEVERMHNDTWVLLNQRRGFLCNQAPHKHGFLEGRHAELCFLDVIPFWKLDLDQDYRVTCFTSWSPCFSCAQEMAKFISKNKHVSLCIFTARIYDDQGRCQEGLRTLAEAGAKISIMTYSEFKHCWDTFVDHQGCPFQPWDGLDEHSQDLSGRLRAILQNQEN
HGIII-sPLA2 inh = Blocks human group III sPLA2 activity; Q9NZ20; QFRET BODIPY PC-A2 liposome hydrolysis, fluorescence; inhibition, % at 12.2 µM; actives 0.56% (n = 370,000);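 active = inhibition above mean plus 3 SD of compounds lying within the high and low control bounds, cut at about 19% in these data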;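 also: 0% = median of test compound wells and 100% = no enzyme DMSO wells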
sPLA2 confirm = human GIII-sPLA2 inhibition, confirmation; shares compounds with HGIII-sPLA2 inh; recombinant hGIII-sPLA2, BODIPY PC-A2 QFRET fluorescence; inhibition, % at 12.2 µM; actives 34% (n = 2,000); AID 743280;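 active = mean inhibition across triplicates above the hit cutoff set in the earlier primary screen, cut at about 19% in these data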;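 also: 0% = enzyme with DMSO and 100% = DMSO wells lacking enzyme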
BODIPY interf = optically interferes with 535nm fluorescence in sPLA2 counter-screen; shares compounds with HGIII-sPLA2 inh; BODIPY FL product fluorescence interference, QFRET; inhibition, % at 12.2 µM; actives 8.5% (n = 2,000);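 active = average inhibition above the solvent-only control mean plus 3 SD, cut at about 6% in these data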;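 also: 0% = DMSO with substrate plus product and 100% = DMSO with substrate alone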
535nm interf DR = interferes with 535nm fluorescence in dose response counter-screen; IC50, µM; shares compounds with HGIII-sPLA2 inh; BODIPY FL product fluorescence interference, cell-free; AID 743455; 240 tested, under 10 active;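 active = IC50 at or below 10 µM; inactive = IC50 above 10 µM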
An asterisk follows results filed as active. Compounds with a hit are over-represented: about 2% of the library has one in this group of screens.

How did O=C(NC(=S)NNC(=O)c1ccccc1O)c1cccs1 do in these assays?
NALP1 yeast inh: -4; APOBEC3A inh: -5; CTSL1 counter: 1; APOBEC3G inh: -8; HGIII-sPLA2 inh: 30*; sPLA2 confirm: 30*; BODIPY interf: -3; 535nm interf DR: >122

Results for O=C(c1ccc(Cl)c(S(=O)(=O)N2CCOCC2)c1)N1CCCC1 ?
NALP1 yeast inh: 7; APOBEC3A inh: 1; CTSL1 counter: 9; APOBEC3G inh: -4; HGIII-sPLA2 inh: 8

Results for CCOC(=O)c1sc(NC(=S)NC(=O)c2ccco2)nc1C ?
NALP1 yeast inh: 26; APOBEC3A inh: -5; CTSL1 counter: 0; APOBEC3G inh: -11; HGIII-sPLA2 inh: 27*; sPLA2 confirm: 15; BODIPY interf: 2

What do the screens show for `COc1ccc(C(=O)NNC(=S)NC(=O)c2cccs2)cc1`?
NALP1 yeast inh: -12; APOBEC3A inh: -5; CTSL1 counter: 0; APOBEC3G inh: -8; HGIII-sPLA2 inh: 21*; sPLA2 confirm: 40*; BODIPY interf: 2; 535nm interf DR: >122

How did C#CCCN([C@H](C(=O)OC)C(C)CC)S(=O)(=O)c1ccccc1Br (some centres undefined) do in these assays?
HGIII-sPLA2 inh: -1

What do the screens show for `COc1cccc(C(Nc2ccccc2)c2ccc3ccc(C)nc3c2O)c1` (centres undefined)?
HGIII-sPLA2 inh: 22*; sPLA2 confirm: 5; BODIPY interf: 8.3*

How did CCCn1c(=O)c2sccc2n2c(CCCC(=O)NCc3cccnc3)nnc12 do in these assays?
NALP1 yeast inh: 13; APOBEC3A inh: -2; CTSL1 counter: 3; APOBEC3G inh: 0; HGIII-sPLA2 inh: 17

What do the screens show for `CCN(CC)C(=O)CC[C@@H]1CC[C@]2(CCCN(Cc3ccncc3)C2)O1`?
HGIII-sPLA2 inh: -2

How did C[C@H]1[C@@H](N(C)CC2CCCCC2)CC[C@@]23CCCN2C(=O)CCC[C@@H]13 do in these assays?
HGIII-sPLA2 inh: 4

What do the screens show for `S=C(Nc1ccccc1)Nc1nccs1`?
NALP1 yeast inh: 12; APOBEC3A inh: -2; CTSL1 counter: -1; APOBEC3G inh: -5; HGIII-sPLA2 inh: 27*; sPLA2 confirm: 30*; BODIPY interf: 1; 535nm interf DR: >122

How did CCOC(=O)c1ccc(NC(=O)c2cccc(S(=O)(=O)N3CCOCC3)c2)cc1 do in these assays?
NALP1 yeast inh: 4; APOBEC3A inh: -19; CTSL1 counter: -1; APOBEC3G inh: -7; HGIII-sPLA2 inh: -16

What do the screens show for `O=C(NCCc1ccccc1)OCc1cn(-c2cccc(F)c2F)nn1`?
HGIII-sPLA2 inh: 6

Results for COc1ccc(C=NNC(=S)NN=Cc2ccc(OC)c(OC)c2)cc1OC ?
HGIII-sPLA2 inh: 17

Results for O=C(N/C(=C\c1ccccc1)C(=O)N1CCN(CCO)CC1)c1ccccc1 ?
NALP1 yeast inh: 22; APOBEC3A inh: -1; CTSL1 counter: 2; APOBEC3G inh: 1; HGIII-sPLA2 inh: 21*; sPLA2 confirm: 5; BODIPY interf: -3

How did CNCc1ccccc1Sc1cc(O)ccc1O do in these assays?
NALP1 yeast inh: 56*; APOBEC3A inh: 0; CTSL1 counter: -6; APOBEC3G inh: 7; HGIII-sPLA2 inh: 20*; sPLA2 confirm: 38*; BODIPY interf: -6; 535nm interf DR: >122

Results for Cc1occc1C(=O)NCc1ccc(C(=O)O)o1 ?
NALP1 yeast inh: 19; APOBEC3A inh: 10; CTSL1 counter: 3; APOBEC3G inh: 1; HGIII-sPLA2 inh: 6

Results for O=C(/C=C/c1ccccc1)NC(=S)Nc1ccccc1 ?
NALP1 yeast inh: 24; APOBEC3A inh: -6; CTSL1 counter: 1; APOBEC3G inh: -4; HGIII-sPLA2 inh: 1

What do the screens show for `CCOC(=O)NC(=O)C(=CNc1ccccc1OC)C(=O)NC(=O)OCC`?
NALP1 yeast inh: 14; APOBEC3A inh: -1; CTSL1 counter: -2; APOBEC3G inh: -3; HGIII-sPLA2 inh: 21*; sPLA2 confirm: 8; BODIPY interf: -1

How did COc1ccc(OC)c(NC(=O)CSc2sc3c(O)cc(=O)[nH]c3c2C#N)c1 do in these assays?
NALP1 yeast inh: 5; APOBEC3A inh: 21; CTSL1 counter: 1; APOBEC3G inh: -1; HGIII-sPLA2 inh: 6

How did CCCCNc1c(-c2ccc(SC(C)CC)cc2)nc2ccc(Cl)cn12 (centres undefined) do in these assays?
HGIII-sPLA2 inh: 23*; sPLA2 confirm: -8; BODIPY interf: -7

Results for O=C(NC(=S)Nc1ccc(N2CCCC2)cc1)c1ccccc1[N+](=O)[O-] ?
NALP1 yeast inh: 16; APOBEC3A inh: 0; CTSL1 counter: 1; APOBEC3G inh: -2; HGIII-sPLA2 inh: 23*; sPLA2 confirm: 18; BODIPY interf: -1

How did Nc1[nH]n(-c2ccccc2)c(=O)c1N=Nc1ccccc1 do in these assays?
NALP1 yeast inh: -5; APOBEC3A inh: 1; CTSL1 counter: 2; APOBEC3G inh: -6; HGIII-sPLA2 inh: 23*; sPLA2 confirm: 33*; BODIPY interf: 6.3*

What do the screens show for `O=C(CN1C(=O)S/C(=C\c2ccccc2)C1=O)NNC(=O)c1ccccc1O`?
NALP1 yeast inh: 14; APOBEC3A inh: 0; CTSL1 counter: 3; APOBEC3G inh: 0; HGIII-sPLA2 inh: 23*; sPLA2 confirm: 16; BODIPY interf: 3

What do the screens show for `O=c1c([N+](=O)[O-])c(NCCN2CCCCCC2)c2ccccc2n1-c1ccccc1`?
NALP1 yeast inh: 18; APOBEC3A inh: -1; CTSL1 counter: 2; APOBEC3G inh: -1; HGIII-sPLA2 inh: 0

How did CCCN(CCC)C(=O)c1oc2ccccc2c1NC(=O)Cc1cccc(OC)c1 do in these assays?
NALP1 yeast inh: 9; APOBEC3A inh: 0; CTSL1 counter: 0; APOBEC3G inh: -4; HGIII-sPLA2 inh: 20*; sPLA2 confirm: -2; BODIPY interf: -19

How did C=CCN1[C@@H](C)COc2cc(N3CCSCC3)ccc2S1(=O)=O do in these assays?
HGIII-sPLA2 inh: 5

How did COC(=O)[C@]12C[C@H](CC(=O)NCc3cccc(C(F)(F)F)c3)C(=O)N(Cc3ccc(Cl)cc3Cl)C1=C[C@H](C1CCCC1)O[C@@H]2C do in these assays?
HGIII-sPLA2 inh: 5

What do the screens show for `O=C(NC(=S)N(CC1CCC1)CC1CCCO1)c1cccc([N+](=O)[O-])c1` (centres undefined)?
NALP1 yeast inh: -56; APOBEC3A inh: 4; CTSL1 counter: -1; APOBEC3G inh: -4; HGIII-sPLA2 inh: 20*; sPLA2 confirm: 20*; BODIPY interf: -3

What do the screens show for `O=C1C=CC(=O)N1c1ccc2c(c1)C(NC(=O)C(F)(F)F)c1ccccc1-2` (centres undefined)?
HGIII-sPLA2 inh: 19*; sPLA2 confirm: 4; BODIPY interf: -4

Compound activity: PubChem BioAssay, several laboratories
